Screening results from PubChem.
TDP1 cell noCPT – qHTS for Inhibitors of human tyrosyl-DNA phosphodiesterase 1 (TDP1): qHTS in cells in absence of CPT | DT40 Tdp1-/- hTDP1 cells, no CPT, ATP luminescence, 48 h | 420,000 compounds, 15% hits | Potency, µM (highest dose often 46.2 µM), without a hit: at the highest dose activity change, negative = growth inhibition, most hits filed as inhibitors | AID 686978, 2013; further: potency means the concentration at half of the fitted maximal effect; nearly all actives have a fitted effect of over 55% in size
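Chicken DT40 Tdp1-/- cells stably complemented with human TDP1 were seeded at 400 cells/well with DMSO in place of 20 nM camptothecin. After compound pinning, cells grew at least 48 hr at 37 °C; viability read by CellTiter-Glo luminescence.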
HT1080NT lethal – qHTS for induction of synthetic lethality in tumor cells producing 2HG: qHTS for the HT-1080-NT fibrosarcoma cell line; HT-1080-NT fibrosarcoma viability, CellTiter-Glo ATP luminescence, 48 h; AID 686970, 2013; Potency, µM (doses to about 46.1 µM), for the others: at the top dose activity, negative = less viability, actives largely listed as cytotoxic; 360,000 compounds, 1.6% hits;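 further: NT is the 2HG producing partner of a matched IDH1 knockdown line; potency means the concentration at half of the fitted maximal effect; 0% = DMSO-treated cells and -100% = media-only wells without cells; nearly all actives have a fitted effect of over 55% in size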
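Toxicity toward the 2HG-producing NT line was scored as %Activity, normalised to DMSO and no-cell wells, from CellTiter-Glo luminescence after 48 hours' treatment.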
DT40 TDP1 CPT – qHTS for Inhibitors of human tyrosyl-DNA phosphodiesterase 1 (TDP1): qHTS in cells in presence of CPT; Potency, µM (top dose mostly 46.2 µM), inactives show at the top dose activity change, negative = growth inhibition, actives largely listed as inhibitors; 420,000 compounds, 12% hits; chicken DT40 Tdp1-/-;hTDP1 cells + 20 nM CPT, ATP luminescence, 48 h; further: potency means the concentration at half of the fitted maximal effect; nearly all actives have a fitted effect of over 55% in size
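Chicken DT40 Tdp1-/- cells stably complemented with human TDP1 were seeded at 400 cells/well in medium containing 20 nM camptothecin, exposed to pin-transferred compounds, and grown at 37 °C for at least 48 hr. Viability was read as ATP luminescence.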
HT1080 IDH1KD tx – qHTS for induction of synthetic lethality in tumor cells producing 2HG: qHTS for the HT-1080-IDH1KD cell line; HT-1080 IDH1 knockdown viability, ATP luminescence, 48 h; Potency, µM (titrated, usually from 46.1 µM), inactives show at the top dose activity, negative = toxicity, most hits filed as cytotoxic; 360,000 compounds, 2% hits;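 further: potency means the concentration at half of the fitted maximal effect; 0% = DMSO wells and -100% = cell-free medium wells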
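Cytotoxicity counter-line: IDH1KD HT-1080, 48 h, CellTiter-Glo. Curves classed by r2, magnitude and activity.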
IL1B secr inh – qHTS for Inhibitors of Inflammasome Signaling: IL-1-beta AlphaLISA Primary Screen; THP-1 LPS/ATP IL-1B secretion, AlphaLISA, 16 h; stronger effect = lower value; activity change, % at 57.5 µM; 360,000 compounds, 4.7% hits; AID 743279, 2014; in the data active means activity change below about -50%; inconclusive means mostly about -30% to -49%
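THP-1 cells pretreated 1 hr with compounds (up to 57.5 uM final), then stimulated with LPS (250 ng/mL final) plus ATP (1.25 mM final); secreted IL-1B measured by AlphaLISA after 16 hr, decreased signal indicating inhibition.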
An asterisk follows results filed as active; ? = inconclusive; / = no result given. Shown are actives, neighbours in structure and some others; about 19% of the full set was active somewhere. Unless noted, the call rests on the fitted dose curve; in most records, active means well fitted curve in the direction sought with a large enough effect; inconclusive means small, poorly fitted or top-dose-only effect, or another doubt; inactive means no such curve, though single readings can be large; an effect the other way counts as inactive or inconclusive. Unless noted, on the % scale 0 is the no-effect control and ±100 the full control effect.

SMILES	TDP1 cell noCPT	HT1080NT lethal	DT40 TDP1 CPT	HT1080 IDH1KD tx	IL1B secr inh
Cc1cc(C)n2c(Br)c(CN3CC4CC(C3)c3cccc(=O)n3C4)nc2n1 (stereo not drawn)	9%	6%	-2%	0%	8
O=c1c(F)cn(C2CCCO2)c(=O)n1Cc1c(F)cccc1Cl (stereo not drawn)	?	-4%	6%	-5%	-20
COC(=O)C1=C(c2ccc(F)cc2F)C[C@@H]2CC[C@H]1N2C(=O)N1CCC(C)CC1	10µM*	0%	16µM*	-14%	9
Cc1ccc([C@@H]2CC(=O)[C@@H]3CN(S(=O)(=O)c4ccccc4C)[C@H](c4ccc(Cl)cc4)C[C@@H]3N2S(=O)(=O)c2ccc(C)cc2)cc1	26µM*	3%	?	-1%	49
Cc1ccc(S(=O)(=O)N(C)C[C@@H]2Oc3ncc(Br)cc3C(=O)N([C@H](C)CO)C[C@@H]2C)cc1	?	-4%	?	-8%	-5
O=S(=O)(c1ccc(Cl)cc1)N1CCCC1c1cccnc1 (stereo not drawn)	-12%	-15%	-1%	-11%	-3
C=CCN1C(=O)/C(=C\c2ccc(N3CCOCC3)o2)C(=O)NC1=S	-27%	-2%	1%	-1%	7
CCCOC(=O)Cc1ccc(OCC(=O)N(CC)CC)c(OC)c1	?	/	-24%	/	/
CC(C)(c1ccc(OCC2CO2)cc1)c1ccc(OCC2CO2)cc1 (stereo not drawn)	6.5µM*	/	6.5µM*	/	/
C[C@@H]1O[C@@H](O[C@H]2C[C@@H](O)[C@]3(CO)[C@@H]4C(CC[C@]3(O)C2)[C@@]2(O)CC[C@H](C3COC(=O)C3)[C@@]2(C)C[C@H]4O)[C@H](O)[C@H](O)[C@H]1O (stereo partly drawn)	?	5.2µM*	-3%	1.3µM*	-65*
CC(C)(C)OC(=O)c1ncn2c1[C@@H]1CCCN1C(=O)c1c(Br)cccc1-2	?	/	6%	/	/
Oc1c(Br)cc(Br)cc1Br	-5%	-28%	6%	-1%	-5
CN(C(=O)Oc1ccc(Cl)c2cccnc12)c1ccccc1	-15%	16%	-15%	19%	-9
CCOC(=O)[C@]12Cc3cc(C)ccc3[C@H]1N(CCC(=O)OC)C(=O)c1ccccc12	16µM*	16µM*	23µM*	13µM*	-113*
C#CCOc1cc(C2C3=C(COC3=O)Nc3cc4c(cc32)OCO4)ccc1OC (stereo not drawn)	-61%	-4%	21µM*	-2%	85
Cn1c(O)c(C=NCCN2CCOCC2)c(=O)[nH]c1=S	-6%	14%	-21%	10%	1
CC(C)c1oc(=O)cc2c1[C@@H](O)[C@H]1OC(=O)[C@@]3(C)CC[C@@H](O)[C@@]2(C)C13 (stereo partly drawn)	5.2µM*	?	5.8µM*	?	62
COC(=O)C1=C(c2cccc(OC)c2OC)C[C@@H]2CC[C@H]1N2C(=O)N1CCC(O)CC1	0%	6%	7%	5%	9
COC(=O)COc1ccc(Cl)cc1Cl	12%	/	5%	/	/
O=C1CC(c2ccccc2Br)c2c(c3ccccc3oc2=O)O1 (stereo not drawn)	-3%	/	14%	/	/
COc1ccc(CNC(=O)Cn2c(SCC(=O)Nc3ccc(C)c(C)c3)nc3ccccc32)cc1	4.6µM*	/	?	/	/
CC(C#N)CCC#N (stereo not drawn)	-7%	15%	-1%	5%	-3
CN(C)C(=O)Oc1c(Cl)cc(Cl)c2cccnc12	-3%	-1%	1%	6%	20
Cc1ccccc1CCNCc1cc2cccc(C)c2[nH]c1=O	16µM*	-12%	16µM*	-10%	?
CCCCCn1c(=O)c(C(=O)Nc2ccccc2S(N)(=O)=O)c(O)c2ccccc21	4.6µM*	-17%	6.5µM*	?	?
SMILES	TDP1 cell noCPT	HT1080NT lethal	DT40 TDP1 CPT	HT1080 IDH1KD tx	IL1B secr inh
CC1CCCCN1Cc1c[nH]c2ccccc12 (stereo not drawn)	7.3µM*	-3%	4.1µM*	-5%	-10
Cc1cc(O)c2c3c(c(=O)oc2c1)CCC(C)C3 (stereo not drawn)	12µM*	0%	15µM*	-2%	0
CC(C)(COC(=O)C(c1ccccc1)c1ccccc1)CN1CCOCC1	21µM*	-4%	?	6%	-7
ON1C2CCCCC2N(O)C1c1ccccc1F (stereo not drawn)	2%	13%	-9%	15%	3
C=C1C(=O)OC2C1CCC(C)C1(O)C=CC(=O)C21C (stereo not drawn)	2.3µM*	?	2.6µM*	?	-109*
Cc1cc(N2CCCC2)ccc1C=C(C#N)C#N	-17%	-1%	-12%	6%	17
COC(=O)C1=C(c2ccc(OCc3ccccc3)cc2)C[C@@H]2CC[C@H]1N2C(=O)NCc1ccc2c(c1)OCO2	4.1µM*	-13%	5.8µM*	-15%	-19
COc1ccccc1-n1c(-c2ccccc2)nc2ccccc2c1=O	?	-10%	16µM*	-15%	12
CCCC(=O)NC1=C(N2CC2)C(=O)C(NC(=O)CCC)=C(N2CC2)C1=O	1.6µM*	-27%	0.82µM*	-18%	2
CCN1CC=C(c2c[nH]c3ccccc23)CC1	?	4%	-10%	-23%	18
CC(=O)OC(C)(C)/C=C/C(=O)[C@](C)(O)C1[C@H](O)C[C@@]2(C)C3CC=C4C(C[C@H](O)C(=O)C4(C)C)[C@]3(C)C(=O)C[C@]12C (stereo partly drawn)	0.021µM*	?	0.0082µM*	0.033µM*	-106*
COc1ccc(OC(=O)N(C)C[C@@H]2OCc3cnnn3CCCC(=O)N([C@H](C)CO)C[C@@H]2C)cc1	-27%	5%	-4%	17%	6
Cc1[nH]c2c(Cl)cccc2c(=O)c1CN1CCCCCC1	-16%	11%	?	13%	0
CC(C)c1oc(=O)cc2c1[C@@H](O)[C@H]1OC(=O)[C@@]3(C)C[C@@H](O)[C@@H](O)[C@@]2(C)C13 (stereo partly drawn)	1.8µM*	?	2.1µM*	10µM*	-8
Cc1ccc(S(=O)(=O)N(C)C[C@@H]2OCc3ccccc3-c3c(n(C)c4ccccc34)C(=O)N([C@H](C)CO)C[C@@H]2C)cc1	?	-28%	23µM*	?	-28
COc1ccc(NS(=O)(=O)c2ccc3c(c2)CCCN3C(=O)C2CCC2)cc1OC	3.7µM*	/	2.6µM*	/	/
COc1ccc(N2CCN(C(=O)C3CCCN(S(=O)(=O)c4ccc5c(c4)CCCN5C(C)=O)C3)CC2)cc1 (stereo not drawn)	2.3µM*	/	4.1µM*	/	/
CN1Cc2cnnn2-c2ccccc2C1c1ccccc1 (stereo not drawn)	?	8%	-21%	3%	6
COc1ccc(-c2nn(CCC#N)cc2C(=O)NCc2ccccc2)cc1OC	-11%	6%	-18%	8%	8
COC(=O)C1=C(c2cccc(OC)c2OC)C[C@@H]2CC[C@H]1N2C(=O)NC1CC1	/	6%	4%	2%	15
